Hits are enriched below; roughly 6.8% of the tested compounds scored in any of these assays.
Pf Dd2 inh: P. falciparum Dd2 growth inhibition; 94,000 compounds, 2.3% hits; SYBR Green, 72 h; hits give low values; activity change, % at 10 µM; in the data active = activity change below about -80%; inconclusive = no clear call, values can overlap the other calls
C diff growth: blocks growth of Clostridium difficile. Clostridium difficile clinical isolate growth, OD600, 24 h; hits give low values. growth activity, negative = inhibition, % at 16 µg/mL (by protocol). 86,000 compounds, 0.25% hits. AID 1259249;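 active = mean growth activity at or below -80% and every replicate also at or below -80%; inconclusive = mean at or below -80% but some replicate above -80%; inactive = mean growth activity above -80%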
T cruzi growth-1: blocks T. cruzi growth in NIH3T3 culture. 77,000 compounds, 5.9% hits. inhibition, % at 8.34 µM. T. cruzi beta-gal in NIH3T3, GalScreen luminescence, 90 h;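 active = mean inhibition above about 93%, with at least 55% of replicates each passing it, limit read from the data, passing the limit was not always enough; inconclusive = only one of those two conditions holds; inactive = neither condition holds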
T cruzi growth-2: Trypanosoma cruzi proliferation inhibition. shares compounds with T cruzi growth-1. 5,600 compounds, 72% hits. T. cruzi beta-gal in NIH3T3, GalScreen luminescence, 90 h. AID 651739. inhibition, % at 8.35 µM;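 active = mean replicate inhibition above about 95% and at least 55% of replicates individually reaching it, limit read from the data; inconclusive = only one of the two criteria is met; inactive = neither criterion is met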
T cruzi growth-3: blocks T. cruzi growth in NIH3T3 host cells. shares compounds with T cruzi growth-1. T. cruzi beta-gal in NIH3T3, GalScreen luminescence, 90 h. inhibition, % at 2.09 µM. 5,600 compounds, 21% hits;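 active = mean inhibition above about 95%, with at least 55% of replicates also reaching it, limit read from the data; inconclusive = meets just one of the two conditions; inactive = meets neither condition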
3T3 cytotox: NIH/3T3 (mouse) viability loss | shares compounds with T cruzi growth-1 | NIH/3T3 viability, CellTiter-Glo ATP luminescence, 90 h | cytotoxicity (signal decrease), % at 8.35 µM | 5,600 compounds, 14% hits;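 active = mean signal decrease across replicates above about 35% based on untreated-well scatter, with enough replicates individually passing, limit read from the data; inconclusive = no rule stated though some were filed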
NIH3T3 tox 2: NIH/3T3 (mouse) viability loss | NIH/3T3 viability, CellTiter-Glo ATP luminescence, 90 h | AID 651744 | 5,600 compounds, 56% hits | shares compounds with T cruzi growth-1 | inhibition, % at 24.9 µM;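 active = mean loss of cell viability signal at or above a set limit, and enough replicates individually reaching it; inconclusive = meets only the mean limit or only the replicate share; inactive = meets neither condition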
Numbers stand for hits; - = inactive; ? = inconclusive; . = not tested or not shown.

SMILES | Pf Dd2 inh | C diff growth | T cruzi growth-1 | T cruzi growth-2 | T cruzi growth-3 | 3T3 cytotox | NIH3T3 tox 2
C[C@H](C(=O)N(C)C[C@@H]1OCc2ccccc2-c2c(n(C)c3ccccc23)C(=O)N([C@@H](C)CO)C[C@H]1C)c1ccccc1 | - | - | . | . | . | . | .
COc1ccccc1NC(=O)N1CCCCN2[C@H](CO)[C@@H](c3ccc(C#CC4CCCC4)cc3)[C@@H]2C1 | - | - | 102 | 98 | - | - | 105
CN(C)c1ccc2c(c1)[C@H]1C[C@@H](CC(=O)NCc3ccc(Cl)cc3)O[C@@H](CO)[C@H]1O2 | - | - | - | . | . | . | .
COc1ccccc1C#Cc1ccc([C@H]2[C@@H](CO)N3CCCCN(C(=O)C4CC4)C[C@H]23)cc1 | - | - | 107.8 | 105.5 | 103.1 | - | 104.6
N#C[C@H]1[C@H](c2ccc(C3=CCCCC3)cc2)[C@@H](CO)N1C(=O)NC1CCCCC1 | - | - | 104 | 104 | - | - | 77
COc1ccc(NC(=O)Nc2ccc3c(c2)C(=O)N([C@H](C)CO)C[C@@H](C)[C@@H](CN(C)Cc2ccc(C(=O)O)cc2)OCCCC[C@H](C)O3)cc1 | - | - | - | . | . | . | .
C[C@H]1CN([C@@H](C)CO)C(=O)c2cccc(NC(=O)c3ccncc3)c2O[C@H]1CN(C)Cc1ccc(-c2ccccc2)cc1 | - | - | - | . | . | . | .
C[C@@H]1CN([C@H](C)CO)S(=O)(=O)c2ccc(C3=CCCCC3)cc2O[C@@H]1CN(C)Cc1ccncc1 | - | - | 109.8 | 99.9 | - | - | 67.2
C[C@H]1CN([C@@H](C)CO)C(=O)c2cccc(NC(=O)C3CCOCC3)c2O[C@H]1CN(C)Cc1ccc(C(=O)Nc2ccccc2N)cc1 | - | - | - | . | . | . | .
C[C@@H]1CN([C@@H](C)CO)S(=O)(=O)c2ccc(Br)cc2O[C@@H]1CN(C)S(=O)(=O)c1ccccc1 | - | - | . | . | . | . | .
C[C@@H]1CN([C@H](C)CO)C(=O)c2cc(NC(=O)Nc3ccc4c(c3)OCO4)ccc2O[C@@H]1CN(C)C(=O)Nc1ccccc1 | - | - | - | . | . | . | .
Cc1ccc(S(=O)(=O)Nc2ccc3c(c2)CC(=O)N([C@H](C)CO)C[C@H](C)[C@H](CN(C)C(=O)NC(C)C)O3)cc1 | - | - | - | . | . | . | .
CNC[C@@H]1OCCCC[C@@H](C)Oc2ccc(NC(=O)Nc3ccc(C(F)(F)F)cc3)cc2C(=O)N([C@@H](C)CO)C[C@@H]1C | - | - | - | . | . | . | .
CN(C)C(=O)c1cccc(-c2ccc([C@H]3[C@@H](CO)N4CCCCN(Cc5cccnc5)C[C@H]34)cc2)c1 | - | - | ? | 107 | - | - | -
C[C@H]1CN([C@@H](C)CO)S(=O)(=O)c2ccc(C3=CCCCC3)cc2O[C@H]1CN(C)Cc1ccncc1 | - | - | 113.6 | - | - | 51.0 | 65.9
Cc1ccc(S(=O)(=O)N(C)C[C@H]2OCCCC[C@@H](C)Oc3ccc(NC(=O)Nc4ccccc4)cc3C(=O)N([C@@H](C)CO)C[C@H]2C)cc1 | - | - | ? | 106.2 | 102.6 | - | -
CCCC#Cc1ccc2c(c1)O[C@H](CN(C)CCC)[C@H](C)CN([C@@H](C)CO)S2(=O)=O | - | - | - | . | . | . | .
O=C(Nc1ccccc1)N[C@H]1CC[C@@H](CCNS(=O)(=O)c2ccccc2F)O[C@@H]1CO | - | - | - | . | . | . | .
O=C(Nc1cc(Cl)cc(Cl)c1)N[C@H]1CC[C@@H](CCNS(=O)(=O)c2cccc(F)c2)O[C@@H]1CO | - | - | ? | 99.5 | - | 39.8 | 81.5
C[C@@H]1CN([C@@H](C)CO)S(=O)(=O)c2ccc(-c3ccccc3)cc2O[C@@H]1CN(C)C(=O)Nc1ccccc1F | - | . | - | . | . | . | .
CCS(=O)(=O)N1CCCCN2[C@H](CO)[C@H](c3ccc(-c4ccccc4F)cc3)[C@H]2C1 | - | - | 99.5 | 95.6 | - | - | 60.6
C[C@@H]1CCCCO[C@@H](CN(C)S(=O)(=O)c2ccccc2)[C@@H](C)CN([C@@H](C)CO)C(=O)c2cc(NC(=O)c3ccncc3)ccc2O1 | - | - | . | . | . | . | .
COc1ccc(C#Cc2ccc3c(c2)O[C@@H](CN(C)C(=O)NC2CCCCC2)[C@@H](C)CN([C@H](C)CO)S3(=O)=O)cc1 | -81.4 | - | ? | 95.0 | 113.5 | - | -
CCCNC(=O)Nc1ccc2c(c1)C(=O)N(C)C[C@@H](OC)[C@H](C)CN(Cc1ccc(-c3ccccn3)cc1)[C@H](C)CO2 | - | . | - | . | . | . | .
O=C(Cc1ccccn1)N[C@H]1CC[C@@H](CCNS(=O)(=O)c2cccc(F)c2)O[C@@H]1CO | - | . | 100.9 | - | - | - | -
SMILES | Pf Dd2 inh | C diff growth | T cruzi growth-1 | T cruzi growth-2 | T cruzi growth-3 | 3T3 cytotox | NIH3T3 tox 2
COc1cc(CN2[C@@H]3CNC[C@H]2C3c2ccc(-c3cccnc3)cc2)cc(OC)c1 (stereo not given in full) | - | - | . | . | . | . | .
O=C(C[C@@H]1CC[C@H]2[C@@H](COC[C@@H](O)CN2C(=O)Nc2ccc(Cl)cc2)O1)NCCc1ccncc1 | - | - | - | . | . | . | .
C[C@@H]1CN([C@H](C)CO)C(=O)c2cccc(NS(=O)(=O)c3ccc(F)cc3)c2O[C@@H]1CN(C)C(=O)Nc1ccccc1 | - | - | - | . | . | . | .
C[C@@H]1CN([C@@H](C)CO)S(=O)(=O)c2ccc(C#CC3CCCC3)cc2O[C@H]1CN(C)Cc1cccnc1 | - | - | - | . | . | . | .
COc1ccc(S(=O)(=O)N(C)C[C@H]2Oc3ccc(NC(=O)NC4CCCCC4)cc3CC(=O)N([C@H](C)CO)C[C@@H]2C)cc1 | - | - | - | . | . | . | .
C[C@@H]1CCCCO[C@H](CN(C)C)[C@@H](C)CN([C@H](C)CO)C(=O)c2cc(NC(=O)CCCN(C)C)ccc2O1 | - | - | - | . | . | . | .
CO[C@H]1CN(C)C(=O)c2ccc(NC(=O)C3CC3)cc2OC[C@@H](C)N(C(=O)c2ccncc2)C[C@H]1C | - | - | - | . | . | . | .
O=C(C[C@H]1C=C[C@H](NC(=O)Nc2ccc(F)cc2)[C@H](CO)O1)NCCN1CCCC1 | - | . | - | . | . | . | .
COc1ccc(S(=O)(=O)Nc2cccc3c2O[C@@H](CN(C)Cc2ccc(C(=O)Nc4ccccc4N)cc2)[C@H](C)CN([C@H](C)CO)C3=O)cc1 | - | - | . | . | . | . | .
COc1ccc(S(=O)(=O)N(C)C[C@H]2Oc3c(NC(=O)Nc4ccccc4)cccc3C(=O)N([C@H](C)CO)C[C@H]2C)cc1 | - | . | - | . | . | . | .

Assay outcomes from PubChem BioAssay.
